Each structure is given as a SMILES string. Calls of active or inactive are those of the source. Rule for the calls: active = hit-call score of the fitted dose curve at least 0.9, where 1 is the maximum; inactive = score below 0.9.

A short description of this assay: APR_HepG2_p53Act_1hr: Apredica 1-hour HepG2 Assay for p53 Activation (AID 2282671). The conditions noted are these: high-content imaging, actives raise or lower the signal. Here is the method:
APR_HepG2_1hr is a cell-based, multiplexed-readout assay that uses HepG2, a human liver cell line, with measurements taken at 1 hour after chemical dosing in a 384-well plate.APR_HepG2_p53Act_1hr is one of 10 assay component(s) measured or calculated from the APR_HepG2_1hr assay. It is designed to make measurements of dna content, a form of viability reporter, as detected with fluorescence intensity signals by HCS Fluorescent Imaging technology.Data from the assay component APR_HepG2_p53Act_1hr was analyzed into 1 assay endpoint. This assay endpoint, APR_HepG2_p53Act_1hr, was analyzed with bidirectional fitting relative to DMSO as the negative control and baseline of activity. Using a type of viability reporter, measures of protein for gain or loss-of-signal activity can be used to understand the signaling at the pathway-level as they relate to the gene TP53. Furthermore, this assay endpoint can be referred to as a primary readout, because this assay has produced multiple assay endpoints where this one serves a signaling function. To generalize the intended target to other relatable targets, this assay endpoint is annotated to the dna binding intended target family, where the subfamily is tumor suppressor.
Cells were treated with dimethyl sulfoxide (DMSO) as a solvent control at a final concentration of 0.5% v/v or with compounds in DMSO with a resulting final DMSO concentration of 0.5% v/v. Compound treatment was done at concentrations of 0.39, 0.78, 1.56, 3.12, 6.24, 12.5, 25, 50, 100, and 200 uM in duplicate on each plate. Cells were treated with compounds for 1, 24, or 72 hr. Carbonyl […] m-chloro-phenylhydrazone (CCCP) and taxol were used as positive controls for mitochondrial function and cytoskeletal stability, respectively; DMSO served as the negative control for this experiment. Cells were fixed by the direct addition of 50 uL formaldehyde in Hank's Balanced Salt Solution (HBSS) to a final concentration of 3.7%. After incubation in the fixation medium for 30 min at room temperature (293-298 K), cells were rinsed twice with HBSS and treated with cell permeabilization buffer (16 uL of 0.5% Triton X-100) for 10 min at room temperature (293-298 K) before labeling. For mitochondrial membrane potential and mitochondrial measurements, pre-fixed cells were incubated with 50 uL of MitoTracker Red CMXRos (Invitrogen) at a concentration of 250 nM for 30 min before fixation. In the remaining cases, post-fixed cells were labeled by incubation with a multiplexed mixture of primary antibodies in HBSS for 60 min at room temperature (293-298 K) to detect immunoreactivity of c-Jun (1:500), phospho-histone H3 (1:100), phospho-histone H2A.x (1:200), p53 (1:400), alpha-tubulin (1:200) and Hoechst 33342 (2 ug/mL). Cells were labeled for multiplexed imaging on two separate plates: a) Hoechst 33342, MitoTracker Red, phospho-histone H3, and alpha-tubulin, and b) Hoechst 33342, phospho-histone H2A.x, and c-Jun. A final rinse with HBSS (50 uL) was performed before analysis. The primary and secondary antibodies for the proteins were phospho-histone H3 (rabbit anti-phospho-histone H3 and FITC-donkey anti-rabbit IgG), phospho-histone H2A.x (mouse anti-phospho-histone H2A.x and FITC-donkey anti-mouse IgG), c-Jun (rabbit anti-phospho-c-Jun and Cy3-donkey anti-rabbit IgG), p53 (sheep anti-p53 and Cy5-donkey anti-sheep IgG), alpha-tubulin (mouse anti-alpha-tubulin and Cy5-donkey anti-mouse IgG). These antibodies are available as the CellCiphr HepG2 assay kit (Millipore).Digital images of each well were captured using a Cellomics ArrayScan VTI (Thermo Scientific Cellomics) (0.8 NA objective, 0.63x optical coupler, and XF-93 filter set) at 20x magnification. The images were acquired using the autofocus feature of the ArrayScan instrument, which entails the following steps. First, the camera focuses on channel 1 (Hoechst 33342), where nuclei are identified. Second, a Z offset of 1 um is used for capturing mitochondria (MitoTracker Red). […]
As for `Cn1c(-c2ccccc2)cc(-c2ccccc2)[n+]1C`, the call was inactive.
Turning to `O=P(O)(O)CCCl`, the call was inactive.
Then `COP(=O)(OC)O/C(C)=C/C(=O)N(C)C`, with “inactive”; and `COP(=S)(OC)SCn1nnc2ccccc2c1=O`, with “inactive”.
Turning to `Cc1c(COC(=O)[C@@H]2[C@H](/C=C(\Cl)C(F)(F)F)C2(C)C)cccc1-c1ccccc1`, the molecule was called inactive.
Then `COc1cc(OC)nc(NC(=O)NS(=O)(=O)c2ncccc2OCC(F)(F)F)n1`, with “inactive”; and `N#Cc1c(Cl)cccc1Cl`, with “inactive”; and `CS(=O)(=O)c1ccc(C(=O)C2C(=O)CCCC2=O)c([N+](=O)[O-])c1`, with “inactive”.
Next, `CC(C)Oc1cccc(NC(=O)c2ccccc2C(F)(F)F)c1`: “inactive”; `CS(=O)(=O)c1cc(C(F)(F)F)ccc1C(=O)c1cnoc1C1CC1`: “inactive”.
In the case of `CCSC(=O)N1CCCCCC1`, the molecule was classed as inactive.
Next, `COC(=O)c1c(C(F)F)nc(C(F)(F)F)c(C2=NCCS2)c1CC(C)C`: “inactive”; `CCC(C)n1c(=O)[nH]c(C)c(Br)c1=O` (stereo not given): “inactive”.
Next, `CCOc1nc(F)cc2nc(S(=O)(=O)Nc3c(Cl)cccc3Cl)nn12`: “inactive”; `CNC(=O)Oc1cccc2ccccc12`: “inactive”; `Clc1nc(Cl)nc(Nc2ccccc2Cl)n1`: “inactive”.
For the molecule `CC(C)NC(=O)N1CC(=O)N(c2cc(Cl)cc(Cl)c2)C1=O`, the result was inactive.
Then `COCC(C)N(C(=O)CCl)c1c(C)csc1C` (stereo not given), with “inactive”; and `CCN(CC)c1nc(C)cc(OP(=S)(OC)OC)n1`, with “inactive”.
Then `CC1(C)CCC(=Cc2ccc(Cl)cc2)C1(O)Cn1cncn1` (stereo not given), with “inactive”.
Next, `CC(C)Nc1nc(Cl)nc(NC(C)C)n1`: “inactive”.
For the molecule `CN=C=S`, the call was inactive.
Next, `CCOc1nc(C(Cl)(Cl)Cl)ns1`: “inactive”; `CC1(C)C(C(=O)OC(C#N)c2cccc(Oc3ccccc3)c2)C1(C)C` (stereo not given): “inactive”.
Then `CCCC(=NOCC)C1=C(O)CC(CC(C)SCC)CC1=O` (stereo not given), with “inactive”.
Next, `Cc1cc(C)nc(Nc2ccccc2)n1`: “inactive”; `CO/N=C(/C1=NOCCO1)c1ccccc1Oc1ncnc(Oc2ccccc2Cl)c1F`: “inactive”; `Nc1c(Cl)c(F)nc(OCC(=O)O)c1Cl`: “inactive”.
As for `O=C1C2CC=CCC2C(=O)N1SC(Cl)(Cl)Cl` (stereo not given), the molecule was called inactive.
Turning to `COC(=O)N(C(=O)N1CO[C@@]2(C(=O)OC)Cc3cc(Cl)ccc3C2=N1)c1ccc(OC(F)(F)F)cc1`, the molecule was classed as inactive.
Regarding `Clc1cccc(C(Cl)(Cl)Cl)n1`, the molecule was called inactive.
Then `COC(=O)NS(=O)(=O)c1ccc(N)cc1`, with “inactive”.
For the molecule `CCCCC(O)(Cn1cncn1)c1ccc(Cl)cc1Cl` (stereo not given), the result was inactive.
Then `C=CCOC(=O)C(C)(C)OC(=O)c1cc(-n2c(=O)cc(C(F)(F)F)n(C)c2=O)ccc1Cl`, with “inactive”; and `CCN(CC)C(=O)C(C)Oc1cccc2ccccc12` (stereo not given), with “inactive”.
Then `Nc1c(Cl)c(Cl)nc(C(=O)O)c1Cl`, with “inactive”; and `CC1(C)C(C=C(Cl)Cl)C1C(=O)OC(C#N)c1cccc(Oc2ccccc2)c1` (stereo not given), with “inactive”; and `COc1cc(Cl)c(OC)cc1Cl`, with “inactive”.
Next, `CC1(C)CON(Cc2ccccc2Cl)C1=O`: “inactive”; `CCCN(CC)CC1COC2(CCC(C(C)(C)C)CC2)O1` (stereo not given): “inactive”.

These data come from PubChem BioAssay (EPA / NIEHS).
